Measurements published in PubChem BioAssay (Tox21).
Records with an inconclusive call do not appear. Calls of active or inactive are those of the source. Unless noted, the call rests on the fitted dose curve; in most records, active means well fitted curve in the direction sought with a large enough effect in the repeat runs; inconclusive means weak or mixed curves; inactive means no such curve, though single readings can be large; an effect the other way counts as inactive or inconclusive.

Tests used:
[1] = qHTS assay to identify small molecule antagonists of the estrogen related receptor (ERR) signaling pathway from Tox21 library - cell viability counter screen (AID 1224834); further: nearly all actives have a fitted effect of over 30% in size
Summary of the method: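 Compounds in DMSO were pinned onto ERR cells that had been incubated for 6 h, and the plates were held at 37 C for 17.5 h. CellTiter-Fluor reagent was then added and fluorescence was measured after 30 min.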

[2] = target: Luciferin 4-monooxygenase (Photinus pyralis) (UniProt P08659); assay: qHTS assay to identify small molecule inhibitors of firefly luciferase (AID 1224835); further: nearly all actives have a fitted effect of over 25% in size; further: potency means the concentration at half of the fitted maximal effect
Summary of the method: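 Inhibition of purified Photinus luciferase is measured by luminescence. Substrate levels (D-luciferin, ATP) sit at their KM values. Each compound is tested in a concentration series.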

[3] = qHTS assay to identify small molecule agonists of the constitutive androstane receptor (CAR) signaling pathway - cell viability counter screen (AID 1224836); further: nearly all actives have a fitted effect of over 45% in size
Summary of the method: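 23 h treatment, 37 C, 5% CO2. Cell line: HepG2 stably expressing hCAR with a CYP2B6-2.2kb construct. Co-treatment: PK11195, 0.75 uM final. Read-out: CellTiter-Fluor fluorescence intensity.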

[4] = qHTS assay to identify small molecule antagonists of the constitutive androstane receptor (CAR) signaling pathway - cell viability counter screen (AID 1224837); further: nearly all actives have a fitted effect of over 45% in size
Summary of the method: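 Cells are seeded, rested 4 hr at 37 C/5% CO2, dosed with compound (15-point series) and 50 nM CITCO, incubated a further 23 hr, and then CellTiter-Fluor reagent is added before fluorescence is read. The line is HepG2 with stable hCAR and CYP2B6-2.2kb.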

[5] = target: Nuclear receptor subfamily 1 group I member 3 (Homo sapiens) (UniProt Q14994); assay: qHTS assay to identify small molecule antagonists of the constitutive androstane receptor (CAR) signaling pathway (AID 1224838);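 further: HepG2 cells stably expressing hCAR with CYP2B6 luciferase reporter stimulated by CITCO; nearly all actives have a fitted effect of over 40% in size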; further: potency means the concentration at half of the fitted maximal effect
Summary of the method: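 Luminescence from a CYP2B6-2.2kb promoter reporter in hCAR-expressing HepG2 cells reflects CAR signaling. Cells received compounds at 15 concentrations and 50 nM CITCO (final), then incubated 24 h at 37 C/5% CO2.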

[6] = target: Nuclear receptor subfamily 1 group I member 3 (Homo sapiens) (UniProt Q14994); assay: qHTS assay to identify small molecule agonists of the constitutive androstane receptor (CAR) signaling pathway (AID 1224839); further: nearly all actives have a fitted effect of over 15% in size; further: potency means the concentration at half of the fitted maximal effect;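 on activation: HepG2 cells stably carrying human CAR and a CYP2B6 luciferase reporter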
Summary of the method: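 Compounds tested at 15 concentrations on HepG2 cells stably harbouring hCAR and CYP2B6-2.2kb reporter constructs, co-treated with PK11195 (0.75 uM final), 24 h at 37 C; luminescent reporter signal quantified.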

[7] = qHTS assay to identify small molecule antagonists of the estrogen related receptor signaling pathway with the pleiotropic PPARgamma coactivator (PGC) from Tox21 10K library - cell viability counter screen (AID 1224840; active means well fitted cell-killing curve with a large enough effect in the repeat runs, not every such curve was filed as active; further: nearly all actives have a fitted effect of over 40% in size)
Summary of the method: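 Cell viability is measured by CellTiter-Fluor fluorescence in PGC/ERR cells that receive compounds after a 6-hour attachment period and are then incubated 17.5 hours at 37 C.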

[8] = target: Thyrotropin receptor (Homo sapiens) (UniProt P16473); assay: qHTS assay to identify small molecule agonists of the thyroid stimulating hormone receptor (TSHR) signaling pathway (AID 1224843; calls by dose curve; further: nearly all actives have a fitted effect of over 45% in size)
Summary of the method: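 A cell-based cAMP HTRF format was run in TSHR-transfected HEK293 cells, 800 per well. Treatment: 30 min, room temperature. Detection: 1 h with labelled cAMP and anti-cAMP cryptate. Concentration-response over 15 points, three replicates.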

[9] = qHTS assay to identify small molecule agonists of the hypoxia (HIF-1) signaling pathway - cell viability counter screen (AID 1224844; calls by dose curve; further: nearly all actives have a fitted effect of over 50% in size)
Summary of the method: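 Viability counter screen: HRE-bla ME-180 cells plated 5 hrs before compound addition, treated 17 hrs at 37C and 5% CO2, then CellTiter-Glo added after the FRET reporter read; luminescence after 30 min.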

[10] = qHTS assay to identify small molecule agonists of the hypoxia (HIF-1) signaling pathway (AID 1224846; active means well fitted activation curve with a large enough effect in the signal ratio in the repeat runs, not every such curve was filed as active; the % refers to the signal ratio)
Summary of the method: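 Agonist mode reporter screen. ME-180 cells stably expressing bla under HRE control received test compounds in DMSO for 17 hrs (37C, 5% CO2), and beta-lactamase activity was then detected with the CCF4-AM FRET substrate.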

[11] = qHTS assay to identify small molecule agonists of H2AX - cell viability counter screen (AID 1224847; calls by dose curve; further: nearly all actives have a fitted effect of over 30% in size; further: potency means the concentration at half of the fitted maximal effect)
Summary of the method: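 Compounds tested at 15 concentrations were incubated 3 hr at 37C with wild-type CHO-K1 cells; cellular ATP-based luminescence (CellTiter-Glo) indicated viability.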

[12] = qHTS RealTime-Glo MT Cell Viability Assay in HepG2 cells - 24 hour (AID 1224867); further: nearly all actives have a fitted effect of over 50% in size
Summary of the method: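 qHTS, HepG2, 600 cells/well, RealTime-Glo (NanoLuc + prosubstrate) added with cells; 5 h preincubation; DMSO compound addition; 37 C; luminescence at 0/8/16/24/32/40 h.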

[13] = qHTS RealTime-Glo MT Cell Viability Assay in HEK293 cells - 32 hour (AID 1224868); further: nearly all actives have a fitted effect of over 50% in size; further: potency means the concentration at half of the fitted maximal effect
Summary of the method: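 Assay medium contained NanoLuc luciferase plus cell-permeant prosubstrate, added with HEK293 cells at 600 cells/well. After 5 h at 37 C/5% CO2 compounds were added; plates stayed at 37 C for 40 h with serial luminescence reads.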

[14] = A CellTox Green Cytotoxicity Assay to monitor cytotoxicity in HEK293 cells - 0 hour (AID 1224869); further: nearly all actives have a fitted effect of over 50% in size; further: potency means the concentration at half of the fitted maximal effect
Summary of the method: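 Dead-cell fluorescence measured kinetically: asymmetric cyanine dye, HEK293, 600 cells/well, 5 h settle, 23 nL cpd/DMSO, 37 C, reads 0–40 h every 8 h.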

[15] = qHTS RealTime-Glo MT Cell Viability Assay in HepG2 cells - 40 hour (AID 1224870); further: nearly all actives have a fitted effect of over 50% in size
Summary of the method: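 Real-time viability: cells seeded at 600 per well together with NanoLuc and cell-permeant prosubstrate, compounds added after 5 h incubation. Luminescence tracked at 0, 8, 16, 24, 32 and 40 h of exposure.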

[16] = qHTS assay to identify small molecule agonists of the estrogen related receptor signaling pathway with the pleiotropic PPARgamma coactivator (PGC) from Tox21 10K library (AID 1224842); further: nearly all actives have a fitted effect of over 15% in size
Summary of the method: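 Luminescence from One-Glo (30 min, room temperature) measured after PGC/ERR cells had 18 h at 37 C with pinned compound (23 nL in DMSO). Cells had been seeded at 2,000 per well and pre-incubated 6 h.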

[17] = qHTS assay to identify small molecule agonists of the estrogen related receptor (ERR) signaling pathway from Tox21 library (AID 1224849; calls by dose curve; further: nearly all actives have a fitted effect of over 15% in size); details: ERR reporter cell line, ONE-Glo luciferase, 18 h; at 92.4 µM (top of the series) unless noted
Summary of the method: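 Quantitative HTS in agonist format: NTP ERR cell line, compounds transferred in DMSO after 6 h plating, 18 h incubation at 37 C, ONE-Glo luminescence endpoint.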

[18] = qHTS assay to identify small molecule agonists of H2AX (AID 1224845; active means well fitted activation curve with a large enough effect in the signal ratio in the repeat runs, not every such curve was filed as active; the % refers to the signal ratio)
Summary of the method: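 Phospho-H2AX Ser139 measured by HTRF (ex 320 nm; em 665 and 620 nm) after 24 hr antibody incubation. Compounds, 15 concentrations, 0.76% DMSO, were applied to CHO-K1 cells for 3hr at 37C before lysis.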

[19] = qHTS assay to identify small molecule antagonists of the estrogen related receptor (ERR) signaling pathway from Tox21 library (AID 1224848); further: nearly all actives have a fitted effect of over 50% in size; further: potency means the concentration at half of the fitted maximal effect
Summary of the method: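 ERR cell line, 2,000 cells/well. 6 h settle, then compound (DMSO) added; 18 h at 37 C; ONE-Glo luminescence after 30 min RT.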

[20] = qHTS assay to identify small molecule antagonists of the estrogen related receptor signaling pathway with the pleiotropic PPARgamma coactivator (PGC) from Tox21 10K library (AID 1224841; call rule not given here)
Summary of the method: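 Cells stably carrying the PGC/ERR reporter, seeded at 2,000 per well, received pin-transferred compounds 6 h post-plating. Exposure lasted 18 h at 37 C. Signal: One-Glo luminescence.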
On the % scale 0 is the no-effect control and ±100 the full control effect.

Chain of Nuclear receptor subfamily 1 group I member 3 (Homo sapiens) (Q14994 whole entry, looked up): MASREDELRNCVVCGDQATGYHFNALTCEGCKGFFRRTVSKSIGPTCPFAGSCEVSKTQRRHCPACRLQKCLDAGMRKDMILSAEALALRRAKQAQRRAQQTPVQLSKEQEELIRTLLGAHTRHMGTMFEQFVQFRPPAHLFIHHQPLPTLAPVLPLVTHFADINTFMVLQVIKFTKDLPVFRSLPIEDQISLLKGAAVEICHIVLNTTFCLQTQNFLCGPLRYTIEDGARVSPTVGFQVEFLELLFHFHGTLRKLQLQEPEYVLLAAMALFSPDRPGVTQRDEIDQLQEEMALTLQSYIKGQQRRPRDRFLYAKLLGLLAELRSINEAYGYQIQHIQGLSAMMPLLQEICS
Chain of Thyrotropin receptor (Homo sapiens) (P16473 whole entry, looked up): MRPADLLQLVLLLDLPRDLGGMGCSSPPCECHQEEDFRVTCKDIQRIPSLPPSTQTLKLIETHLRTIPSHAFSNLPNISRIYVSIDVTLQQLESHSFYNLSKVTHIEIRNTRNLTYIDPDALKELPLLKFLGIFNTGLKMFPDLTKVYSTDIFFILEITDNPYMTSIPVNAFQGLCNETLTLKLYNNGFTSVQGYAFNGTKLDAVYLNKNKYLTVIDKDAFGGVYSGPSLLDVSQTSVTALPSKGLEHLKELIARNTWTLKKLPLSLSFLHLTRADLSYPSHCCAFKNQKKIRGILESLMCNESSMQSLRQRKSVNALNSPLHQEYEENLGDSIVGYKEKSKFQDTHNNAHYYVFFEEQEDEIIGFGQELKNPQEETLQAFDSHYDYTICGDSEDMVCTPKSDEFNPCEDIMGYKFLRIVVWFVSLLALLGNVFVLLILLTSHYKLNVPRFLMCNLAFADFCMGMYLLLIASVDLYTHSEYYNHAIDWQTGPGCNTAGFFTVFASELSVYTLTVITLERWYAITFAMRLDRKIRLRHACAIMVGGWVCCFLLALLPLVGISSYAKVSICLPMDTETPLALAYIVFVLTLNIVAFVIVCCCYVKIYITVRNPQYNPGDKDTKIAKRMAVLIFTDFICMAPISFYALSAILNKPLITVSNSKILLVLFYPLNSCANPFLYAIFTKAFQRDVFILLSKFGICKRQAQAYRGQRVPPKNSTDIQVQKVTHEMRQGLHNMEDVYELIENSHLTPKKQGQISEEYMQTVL
Chain of Luciferin 4-monooxygenase (Photinus pyralis) (P08659 whole entry, looked up): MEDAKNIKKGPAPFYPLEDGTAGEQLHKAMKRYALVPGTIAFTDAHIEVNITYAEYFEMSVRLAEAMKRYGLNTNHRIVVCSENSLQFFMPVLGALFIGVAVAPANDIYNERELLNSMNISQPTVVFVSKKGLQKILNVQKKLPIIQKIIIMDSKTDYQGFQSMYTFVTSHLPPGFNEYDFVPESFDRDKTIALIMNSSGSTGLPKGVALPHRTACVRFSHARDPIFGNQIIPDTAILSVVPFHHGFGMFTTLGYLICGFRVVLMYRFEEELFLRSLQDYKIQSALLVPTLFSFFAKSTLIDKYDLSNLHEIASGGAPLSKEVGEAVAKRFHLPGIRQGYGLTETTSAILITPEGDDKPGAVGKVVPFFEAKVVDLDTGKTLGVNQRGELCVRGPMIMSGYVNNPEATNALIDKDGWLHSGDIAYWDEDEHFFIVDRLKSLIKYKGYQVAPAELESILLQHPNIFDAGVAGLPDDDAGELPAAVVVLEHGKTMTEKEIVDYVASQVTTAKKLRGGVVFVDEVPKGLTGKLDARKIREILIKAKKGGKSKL

CCC(C)(C)C1CCC(O)CC1 (configuration not stated)
inactive: Potency [1] | Potency [3] | Potency [4] | Potency [5] | Potency [6] | Potency [7] | Potency [8] | Potency [9] | outcome [10] | Potency [11] | Potency [12] | Potency [13] | Potency [14] | Potency [15]
active: Potency [2] 79.6 µM

CC(C)c1nnc2ccc(-c3ocnc3-c3cc(F)ccc3F)cn12
active: Potency [6] 48.6 µM | Potency [13] 21.9 µM
inactive: Potency [1] | Potency [2] | Potency [3] | Potency [4] | Potency [5] | Potency [7] | Potency [16] | Potency [8] | Potency [9] | outcome [10] | activity change, positive = activation [17] -31.4% | Potency [12] | Potency [14] | Potency [15]

COc1ccc(C(=O)c2cccc(O)c2)c(OC)c1
inactive: Potency [1] | Potency [2] | Potency [3] | Potency [4] | Potency [5] | Potency [6] | Potency [7] | Potency [9] | Potency [18] | outcome [10] | Potency [11] | Potency [12] | Potency [13] | Potency [14] | Potency [15]

C=CC(C)=CCC=C(C)C
inactive: Potency [1] | Potency [2] | Potency [3] | Potency [4] | Potency [5] | Potency [6] | Potency [7] | Potency [9] | Potency [18] | outcome [10] | Potency [11] | Potency [12] | Potency [13] | Potency [14] | Potency [15]

C[N+](C)(C)CCOC(N)=O
inactive: Potency [1] | Potency [2] | Potency [3] | Potency [4] | Potency [5] | Potency [6] | Potency [7] | Potency [9] | Potency [18] | Potency [11] | Potency [12] | Potency [13] | Potency [14] | Potency [15]

CC(C)(C)C(=O)O
inactive: Potency [1] | Potency [2] | Potency [3] | Potency [4] | Potency [5] | Potency [6] | Potency [7] | Potency [16] | Potency [8] | Potency [9] | Potency [18] | outcome [10] | Potency [11] | Potency [19] | activity change, positive = activation [17] 3.7% | Potency [12] | Potency [13] | Potency [14] | Potency [15]

CCCOCCOCCO
inactive: Potency [1] | Potency [2] | Potency [3] | Potency [4] | Potency [5] | Potency [6] | Potency [7] | Potency [8] | Potency [9] | Potency [18] | outcome [10] | Potency [11] | Potency [12] | Potency [13] | Potency [14] | Potency [15]

Cc1ccnc2ccccc12
inactive: Potency [1] | Potency [2] | Potency [3] | Potency [4] | Potency [5] | Potency [6] | Potency [7] | Potency [8] | Potency [9] | Potency [18] | outcome [10] | Potency [11] | Potency [12] | Potency [13] | Potency [15]

CCCCOC(=O)CCS
active: Potency [5] 24.3 µM
inactive: Potency [1] | Potency [2] | Potency [3] | Potency [4] | Potency [6] | Potency [8] | Potency [9] | Potency [18] | outcome [10] | Potency [11] | Potency [12] | Potency [13] | Potency [14] | Potency [15]

c1cnc2c(n1)CCCC2
inactive: Potency [1] | Potency [2] | Potency [3] | Potency [4] | Potency [5] | Potency [6] | Potency [7] | Potency [20] | Potency [16] | Potency [8] | Potency [9] | Potency [18] | outcome [10] | Potency [11] | Potency [19] | activity change, positive = activation [17] 3.42% | Potency [12] | Potency [13] | Potency [15]
active: Potency [14] 43.6 µM

COc1cc2[nH]c(=O)[nH]c(=O)c2cc1OC
inactive: Potency [1] | Potency [2] | Potency [3] | Potency [4] | Potency [5] | Potency [6] | Potency [20] | Potency [16] | Potency [8] | Potency [9] | Potency [18] | outcome [10] | Potency [11] | Potency [19] | activity change, positive = activation [17] 2.16% [at 42.5 µM] | Potency [12] | Potency [13] | Potency [14] | Potency [15]

CC(=O)CC(c1ccc([N+](=O)[O-])cc1)c1c(O)c2ccccc2oc1=O (configuration not stated)
inactive: Potency [1] | Potency [2] | Potency [3] | Potency [4] | Potency [5] | Potency [6] | Potency [7] | Potency [20] | Potency [16] | Potency [8] | Potency [9] | Potency [18] | outcome [10] | Potency [11] | Potency [19] | activity change, positive = activation [17] -11.1% [at 42.5 µM] | Potency [12] | Potency [13] | Potency [14] | Potency [15]

CN(C)C(=O)Nc1ccc(Oc2ccc(Cl)cc2)cc1
active: Potency [2] 63.3 µM | Potency [6] 30.6 µM | Potency [11] 89.8 µM | Potency [19] 13.7 µM | Potency [13] 38.9 µM
inactive: Potency [1] | Potency [3] | Potency [4] | Potency [5] | Potency [7] | Potency [16] | Potency [9] | Potency [18] | outcome [10] | activity change, positive = activation [17] -44.7% | Potency [12] | Potency [14] | Potency [15]

CC(C)(C)C(=O)C(Oc1ccc(Cl)cc1)n1ccnc1 (configuration not stated)
inactive: Potency [1] | Potency [2] | Potency [3] | Potency [4] | Potency [5] | Potency [6] | Potency [7] | Potency [16] | Potency [18] | outcome [10] | Potency [11] | activity change, positive = activation [17] -21.7% [at 42.5 µM] | Potency [12] | Potency [14] | Potency [15]
